Assay outcomes from PubChem BioAssay.
DAX1 inh-1: DAX1 (NR0B1) inhibitors, primary screen, cell-based, HEK293, Gal4-DAX1, luciferase luminescence. HEK293 Gal4-DAX1 luciferase reporter. inhibition, % at 6.75 µM. 340,000 tested, 0.99% active. AID 504766, 2011;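 active means inhibition above the mean over all tested compounds plus 3 SD, cut at about 4.2% in these data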;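 further: 0% = DAX1-transfected cells with DMSO and 100% = empty-vector control cells with DMSO; inhibition shows as a rise in luminescence from relieved DAX1 repression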
hgDAF12 agonist: H. glycines DAF-12 receptor agonists, primary screen, cell-based, luminescence, HEK293, GAL4 fusion, UAS-luciferase | HEK293 GAL4-hgDAF12 UAS-luciferase reporter, agonist luminescence; normalized to butyrate control | activation, % at 6.8 µM | Nuclear hormone receptor DAF-12 (Heterodera glycines), GAL4 fusion | 370,000 tested, 1.8% active | AID 687014, 2013;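 active means activation above a cutoff set at the mean of all screened compounds plus 3 SD, cut at about 10% in these data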;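 further: 0% = DMSO wells and 100% = sodium butyrate wells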
DAX1 inh-2: DAX1 (NR0B1) inhibitors on StAR promoter, primary screen, cell-based, luminescence, SF-1 (NR5A1), full-length DAX-1 | AID 652010, 2013 | HEK293T StAR-luciferase reporter, SF-1/DAX-1 repression relief | 370,000 tested, 1.1% active | inhibition, % at 6.8 µM;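 active means inhibition above the mean over all tested compounds plus 3 SD, cut at about 3.6% in these data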;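 further: 0% = DAX-1 cells with DMSO and 100% = cells lacking DAX-1 with DMSO; higher inhibition means more luminescence from relief of DAX-1 repression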
hcDAF12 agonist: H. contortus DAF-12 nuclear receptor activators, primary screen, cell-based, luminescence, HEK293, lit1-tk-luc reporter; activation, % at 6.8 µM; 370,000 tested, 1.4% active; HEK293 hcDAF-12 lit1-tk-luc reporter; 0% DMSO, 100% Δ7-dafachronic acid; AID 652067, 2013;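 active means activation above the mean of all tested compounds plus 3 SD, cut at about 5.5% in these data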;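 further: 100% = response to 3 µM Δ7-dafachronic acid high control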
ssDAF12 agonist: S. stercoralis DAF-12 nuclear receptor activators, primary screen, cell-based, luminescence, HEK293, GRIP1 co-expression, lit1-tk-luc; HEK293 ssDAF-12/GRIP1 lit1-tk-luc reporter; % of 3 µM dafachronic acid response; AID 652126, 2013; 370,000 tested, 1% active; activation, % at 6.8 µM; Nuclear hormone receptor DAF-12 (Strongyloides stercoralis);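 active means activation above the mean over all tested compounds plus 3 SD, cut at about 0.9% in these data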;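 further: 0% = DMSO-only wells and 100% = 3 µM delta7-dafachronic acid wells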
DAX1 conf: DAX1 (NR0B1) inhibitors relieving SF-1 repression, confirmation, cell-based, luminescence, HEK293T, full-length DAX-1, SF-1 activated StAR promoter. shares compounds with DAX1 inh-2. AID 652134, 2013. inhibition, % at 6.8 µM. 2,400 tested, 87% active. HEK293T StAR-promoter luciferase reporter, SF-1/DAX-1 repression;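 active means inhibition above the average of every tested compound plus 3 SD, cut at about 3.8% in these data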;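 further: 0% = DAX-1 cells with DMSO and 100% = no DAX-1 control cells with DMSO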
Target sequence (P51843 whole entry, looked up): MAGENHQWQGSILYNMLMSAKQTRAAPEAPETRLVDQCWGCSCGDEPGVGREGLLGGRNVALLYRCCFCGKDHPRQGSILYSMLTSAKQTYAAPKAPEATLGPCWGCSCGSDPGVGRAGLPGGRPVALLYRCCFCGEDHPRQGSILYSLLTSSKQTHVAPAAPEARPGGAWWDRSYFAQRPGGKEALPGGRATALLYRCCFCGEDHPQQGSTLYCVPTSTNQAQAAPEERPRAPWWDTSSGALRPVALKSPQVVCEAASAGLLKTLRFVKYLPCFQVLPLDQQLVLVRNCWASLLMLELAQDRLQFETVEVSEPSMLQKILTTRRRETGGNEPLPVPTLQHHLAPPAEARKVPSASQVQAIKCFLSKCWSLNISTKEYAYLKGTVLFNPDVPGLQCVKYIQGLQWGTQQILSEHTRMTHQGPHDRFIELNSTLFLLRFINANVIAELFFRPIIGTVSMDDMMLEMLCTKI
SF1 mutant ctr: StAR reporter signal changes without DAX1, counter-screen for DAX1 inhibitor project, cell-based, luminescence, AF-2 mutant SF-1, transactivation; shares compounds with DAX1 inh-2; HEK293 StAR-luciferase, SF-1 AF2 mutant; inhibition, % at 6.8 µM; 2,400 tested, 78% active;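 active means inhibition above the mean of all tested compounds plus 3 SD, cut at about 3% in these data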;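 further: 0% = DAX-1 transfected cells with DMSO and 100% = cells without DAX-1 with DMSO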
LXRb hcDAF ctr: LXR agonists, Gal4 luciferase reporter, confirmation, counter-screen for hcDAF-12 agonist project, cell-based, luminescence, HEK293, H. contortus campaign | shares compounds with hcDAF12 agonist | HEK293 Gal4-LXR tk-luc reporter, 24 h; normalized: DMSO 0%, positive control 100% | activation, % at 6.8 µM | 3,400 tested, under 10 active;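 active means mean percent activation of the reporter above a cutoff set as the average over tested compounds plus their standard deviation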
hcDAF12 ag: H. contortus DAF-12 receptor agonists, confirmation, cell-based, luminescence, HEK293, lit1-tk-luc, triplicate. shares compounds with hcDAF12 agonist. HEK293 hcDAF-12 lit1-tk-luc reporter; % of Δ7-dafachronic acid response. activation, % at 6.8 µM. 3,400 tested, 61% active;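 active means mean activation across triplicate tests above the threshold derived from the earlier primary screen, cut at about 5.5% in these data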;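 further: 0% = DMSO only wells and 100% = 3 µM Δ7-dafachronic acid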
hgDAF12 ag: H. glycines DAF-12 receptor agonists, confirmation, cell-based, luminescence, HEK293, GAL4-LBD fusion; shares compounds with hgDAF12 agonist; HEK293 GAL4-hgDAF12 luciferase reporter, agonist mode; percent of butyrate response; activation, % at 6.8 µM; 3,300 tested, 80% active; AID 743050, 2013;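 active means mean activation over triplicate wells above the hit cutoff derived from the earlier primary screen, cut at about 11% in these data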;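 further: 0% = DMSO low control and 100% = 2 mM sodium butyrate high control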
LXR ag 2: LXR agonists, Gal4 luciferase reporter, confirmation, counter-screen for hgDAF-12 agonist project, cell-based, luminescence, HEK293, H. glycines campaign; shares compounds with hgDAF12 agonist; 24 h; activation, % at 6.8 µM; 3,300 tested, under 10 active; AID 743051, 2013;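 active means mean activation of the triplicate above a set limit carried over from the primary screen, none filed active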
Numbers without * were called inactive; nt = not tested or not shown. This is a sample that favours compounds with a hit; in the whole collection about 4.1% have one here.

SMILES	DAX1 inh-1	hgDAF12 agonist	DAX1 inh-2	hcDAF12 agonist	ssDAF12 agonist	DAX1 conf	SF1 mutant ctr	hgDAF12 ag	LXR ag 2	others
O=C(CCCc1cccs1)Nc1ccc2c(c1)OCO2	6.0*	22*	5.5*	3	1	9.7*	6.7*	14*	1
CCOc1ccc(OCC(=O)Nc2ccc(OC)cc2[N+](=O)[O-])cc1	-1	1	0	0	-2	nt	nt	nt	nt
COc1ccc(-c2cc(-c3ccccc3)n[nH]2)c(O)c1	2	16*	5.5*	4	0	6.3*	5.5*	16*	1
Cn1cccc1C(=O)C(=O)Nc1ccc(F)c(F)c1	4	15*	4.9*	5	1.8*	9.1*	7.7*	16*	1
CC(C)C(=O)Nc1ccc(C=C2C=Cc3ccccc32)cc1	nt	17*	5.5*	3	0.9*	8.8*	5.0*	20*	1
COc1ccc(NC(=O)Nc2cc(C)ccc2OC)cc1	0	2	0	-2	-2	nt	nt	nt	nt
CCOCCOC(=O)c1[nH]c2c(c1C)C(=O)CC(c1ccc(N(C)C)cc1)C2 (stereo unspecified)	0	1	0	-2	-3	nt	nt	nt	nt
O=C(CSc1ccccc1)Nc1ccc2c(c1)OCCO2	3	15*	11*	6	1.0*	14*	7.5*	15*	1
C/C(Cn1nnc([N+](=O)[O-])n1)=N\NC(=O)c1ccccc1	0	5	0	-1	-1	nt	nt	nt	nt
NC(=Nc1ccccc1)NC(=O)c1nc(Cl)c(N)nc1N	3	17*	5.4*	1	-1	8.2*	6.4*	14*	1
O=C(N/N=C/c1c[nH]c2ccccc12)c1ccncc1	2	3	0	5	0	nt	nt	nt	nt
O=[N+]([O-])c1cccc(N=Cc2sc3ccccc3c2O)c1	nt	1	1	1	-1	nt	nt	nt	nt
O=Nc1c2cc(-c3ccccc3)[nH]nc-2c2ccccc12	0	23*	5.8*	20*	2.7*	5.4*	1	12*	1	LXRb hcDAF ctr=2;hcDAF12 ag=19*
CCOc1ccc(/C=N/NC(=O)CC(=O)NCc2ccccc2)cc1	0	-1	0	-2	-1	nt	nt	nt	nt
O=C(NCCOc1ccccc1F)c1ccc2c(=O)n3c(nc2c1)CCC3	1	16*	8.5*	5	0	7.8*	4.5*	12*	1
C/C(=N\NC(=O)c1ccoc1C)c1ccc(Cl)s1	1	8	3	2	-1	nt	nt	nt	nt
Cc1ccc(C(=O)N(CC(=O)NC2CCCC2)c2ccccc2Cl)s1	0	-1	0	-2	0	nt	nt	nt	nt
CCOc1ccc(NC(=O)c2csc3c2CCCC3)cc1	1	18*	7.1*	5.6*	0	12*	7.7*	16*	1
c1ccc(-c2csc(CN3CCCCC3)n2)cc1	3	19*	5.3*	7.1*	0.9*	8.2*	4.8*	18*	1	LXRb hcDAF ctr=2;hcDAF12 ag=9.2*
C/C(CC(=O)Nc1ccc2c(c1)OCCO2)=N\NC(=O)c1ccccn1	1	15*	6.4*	6.2*	0	1	-1	7	0
Cc1ccccc1C(=O)NC1CCCCN(Cc2ccc(Cl)cc2)C1=O (stereo unspecified)	nt	0	-1	-3	-1	nt	nt	nt	nt
Cc1nc2ccc(-c3nc4ccccc4o3)cc2[nH]1	0	20*	5.2*	3	0	15*	8.8*	22*	1
c1csc(-c2cn3ccc4ccccc4c3n2)c1	2	17*	4.8*	14*	2.5*	8.3*	5.4*	18*	1	LXRb hcDAF ctr=1;hcDAF12 ag=15*
COc1cc(-c2c(C(=O)c3ccccc3)[nH]c(N)c2C(N)=O)ccc1O	nt	1	nt	2	-1	nt	nt	nt	nt
Cc1nc(N)sc1-c1csc(Nc2ncccn2)n1	1	16*	5.4*	4	0	8.4*	4.8*	13*	0
O=C(O)c1ccc(N/N=C/C=C/c2ccccc2)cc1	1	15*	6.3*	5	1	11*	5.8*	15*	1
CC(C)CN(C(=O)CN(C)C(=O)Cc1c(F)cccc1Cl)c1c(N)n(CC(C)C)c(=O)[nH]c1=O	1	5	-1	1	-2	nt	nt	nt	nt
C#CCNC(=O)C[C@H]1C[C@@]2(C(=O)OC)C(=C[C@H](COCc3ccccc3)O[C@@H]2C)N(CCCCCCCC)C1=O	nt	-1	0	-3	-2	nt	nt	nt	nt
Cc1ccc2nc(/C=C/c3cccc(F)c3)ccc2c1	2	21*	5.1*	8.3*	2.8*	10*	5.1*	20*	1	LXRb hcDAF ctr=2;hcDAF12 ag=8.7*
